# Compounds with a hit are over-represented: about 12% of the library has one in this group of screens.
# CHOP inh = blocks CHOP induction under ER stress; CHO-K1 CHOP-promoter luciferase, tunicamycin-induced, 15-18 h; inhibition, % at 10 µM; actives 3.8% (n = 220,000);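 active = compounds that reduced the stress-induced luciferase reporter signal by more than about 70% of percent inhibition, limit read from the data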;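 note: 0% = tunicamycin plus vehicle and 100% = wells without tunicamycin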
# WT yeast gro inh = growth inhibition of WT yeast, mitochondrial fusion screen | mitochondrial fusion phenotypic screen, WT strain | AID 1362 | inhibition, % at 10 µM | actives 2.1% (n = 190,000); in the data active = inhibition above about 58%; tested in S. cerevisiae
# L major viab = reduces viability of Leishmania major promastigotes | resazurin fluorescence viability | inhibition, % at 10 µM | actives 9% (n = 200,000) | AID 1063; in the data active = inhibition above about 50%;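 note: promastigotes grown with compound for 44 hours at 28 °C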
# Arbovirus inh = arbovirus infection inhibition; actives 0.37% (n = 200,000); AID 1251; inhibition, % at 10 µM; arbovirus infection cell-based antiviral screen; in the data active = inhibition above about 30%
# Starred values were filed as active, the others as inactive; · = not tested or not shown.
SMILES,CHOP inh,WT yeast gro inh,L major viab,Arbovirus inh
CCCCn1c(CN2CCN(C(=O)OCC)CC2)nc2c1c(=O)[nH]c(=O)n2C,6.8,3.5,-4.0,-1.5
Cn1c(Oc2ccccc2NCc2cc(Br)ccc2O)cc(=O)n(C)c1=O,58.3,16.5,99.0*,31.5*
COc1ccc(C2=NN(C(=O)c3cccc([N+](=O)[O-])c3)C(c3cccc([N+](=O)[O-])c3)C2)cc1 (stereo not given),-3.7,-2.4,52.6*,-4.0
COc1cc(/C=C(\C#N)C(N)=O)ccc1OS(=O)(=O)c1ccc(C)cc1,-34.3,0.3,0.6,9.7
CC(O)[C@H]1CNC(=O)C(=O)N1CCCCC1CCCCC1 (stereo not given in full),4.5,·,·,·
Cc1nc(Nc2ccc(C(=O)O)cc2)nc(Nc2ccc(C(=O)O)cc2)c1[N+](=O)[O-],11.6,-13.4,-2.2,6.5
Cc1cc(Br)ccc1OCCCCN1CCC(C)CC1,5.7,17.5,99.5*,-8.6
CCNc1ccc(P(=O)(c2ccccc2)c2ccccc2)cc1,8.1,-19.4,6.7,2.0
COC(=O)N/N=C/c1cc(Cl)cc(Cl)c1OCc1ccccc1,74.5*,-1.8,-4.0,-3.2
O=C(COc1ccccc1)Nc1ccc(OC(F)(F)C(F)F)c(NC(=O)COc2ccccc2)c1,52.4,-7.2,3.1,1.9
Cc1ccc(NC(=S)NC(=O)c2ccc(-c3ccc(Cl)cc3)o2)c(O)c1,11.8,2.7,-3.4,-20.5
Cc1ccc(C(=O)Nc2ccc(C(=O)N/N=C/c3c[nH]c4ccccc34)cc2)cc1,-17.9,-0.8,73.2*,-13.3
COc1ccc(CNC(=O)c2c(F)c(F)c(F)c(F)c2F)cc1,11.2,-8.5,52.7*,-0.5
CC1Cc2ccccc2N1S(=O)(=O)c1cccc(C(=O)N2CC(=O)Nc3ccccc32)c1 (stereo not given),35.9,·,·,·
C=CCNCCCOc1ccc(Cl)cc1C(C)(C)C,72.0*,74.5*,99.6*,-43.3
COc1ccc(/C=C(/C#N)C(=O)Nc2ccccc2C)cc1C(=O)O,-7.6,10.3,59.1*,12.4
CC/C(=C\c1oc2cc3ccccc3cc2[n+]1CC)Nc1ccccc1,48.4,41.9,100.3*,-8.0
O=C(Nc1ccc(Cl)c(Cl)c1)Nc1ccccc1O,-6.9,·,·,·
OC1CCCN(Cc2ccc3ccc4cccc5ccc2c3c45)C1 (stereo not given),14.2,16.1,78.4*,-36.8
CCc1ccc(Nc2cnn(-c3nc4ccccc4s3)c(=O)c2Cl)cc1,62.2,62.8*,65.3*,16.2
CCC(C)C(NC(=O)/C(=C\c1ccccc1)NC(=O)c1ccc(OC)cc1)C(=O)O (stereo not given),14.2,-10.4,-6.8,5.4
COC(=O)c1ccc(N=NNc2ccccc2)cc1,19.3,3.5,-7.5,-13.4
CC(C)CNC(=O)C1CCN(c2ccc(S(=O)(=O)N3CCOCC3)cc2[N+](=O)[O-])CC1,-0.2,·,·,·
O=S(=O)(N/N=C\C=C\c1ccccc1)c1ccc(Cl)cc1,49.7,16.1,92.2*,-0.9
CCOc1cc(C(=O)Nc2ccc(S(=O)(=O)N3CCOCC3)cc2)cc(OCC)c1OCC,13.6,6.1,-11.6,0.1
SMILES,CHOP inh,WT yeast gro inh,L major viab,Arbovirus inh
COCCN1CN(S(=O)(=O)c2ccc(Cl)cc2)c2nc3ccccc3nc21,32.4,-3.3,77.1*,-6.8
CC1=NN(c2ccc(Cl)cc2)C(=O)/C1=C\c1cccn1-c1ccc(S(N)(=O)=O)cc1,-7.7,81.2*,50.4*,10.9
O=C(CSc1nnc(CNc2cccc(Cl)c2)o1)OC1CCCCC1,80.1*,13.6,-7.9,-4.3
Cc1cccc(/C=C/c2nc3ccccc3c(=O)n2Cc2ccccc2)c1,45.2,20.6,21.9,-3.1
COC(=O)c1ccc(CN2CCN(Cc3ccc(C(=O)OC)o3)CC2)o1,-0.3,4.4,1.6,0.1
O=C(NC(=S)Nc1nc(-c2ccccc2)cs1)c1cccs1,74.3*,8.0,-5.1,9.7
CC(/C=C/c1ccccc1)=N/NC(=O)CCC(=O)Nc1ccccc1C,54.6,-10.0,-5.9,-14.7
Cc1ccc(-n2c(=O)c3c4c(sc3n(Cc3cc(=O)n5ccccc5n3)c2=O)CCC4)cc1C,20.0,44.7,74.0*,-4.3
Cc1ccccc1N=C/C=C1\N(C)c2ccccc2C1(C)C,7.2,26.8,96.7*,6.4
c1ccc(Cc2cc[n+](Cc3ccccn3)cc2)cc1,-7.3,·,·,·
CCOc1ccc(CN2C(=O)CC(=O)N(S(=O)(=O)c3ccc(OCC)cc3)C2=O)cc1,3.7,·,·,·
CN(c1ccccc1)S(=O)(=O)c1cccc(NC(=O)CC(C)(C)C)c1,35.3,9.6,96.5*,0.8
N#CC1=C(N)NC(SCc2ccc(F)cc2)=C(C#N)C12CCCCC2,45.2,9.0,98.5*,-23.5
CN(CC1CCCO1)S(=O)(=O)c1ccc(C(=O)Nc2nc(-c3ccccn3)cs2)cc1 (stereo not given),·,11.7,100.3*,-25.3
O=S(=O)(c1ccccc1)N1CCN(Cc2ccccc2C(F)(F)F)CC1,61.6,26.6,92.0*,5.7
COC(=O)C1=C(C)N(C)C(C)=C(C(=O)OC)C1c1ccc(F)c(Br)c1,52.4,50.2,76.5*,2.4
Cc1ncc(N=Nc2ccccc2Cl)c(-c2ccccc2)n1,-16.3,2.1,5.4,-4.6
Cc1cccc(-n2c(CNC(=O)c3ccc(S(=O)(=O)N(C)C)cc3)nnc2SCC(=O)Nc2ccc(F)cc2)c1,30.9,0.8,-8.4,-10.2
COc1cc(-c2nc(CN(C)Cc3nnc(C)o3)c(C)o2)ccc1F,-5.0,-6.3,-8.8,-0.5
COC(=O)c1ccc(Oc2coc3cc(OCc4ccc([N+](=O)[O-])cc4)ccc3c2=O)cc1,2.7,11.3,-1.4,-7.7
CC1CCCC(NC(=O)COC(=O)c2ccccc2NC(=O)c2ccco2)C1C (stereo not given),92.5*,-2.3,-2.0,0.0
C=CCn1c(Cc2cccs2)nnc1SCC(=O)NCc1ccco1,5.7,2.4,-9.2,0.3
CCN(CC)S(=O)(=O)c1cccc(NC(=O)c2cc3ccccc3o2)c1,19.8,25.3,80.9*,-3.1
CC1=Nc2cc(C(=O)O)ccc2Sc2ccc(C)cc21,5.9,-9.8,-6.7,9.6
Cc1cc([N+](=O)[O-])nn1CC(=O)NCc1ccco1,46.3,-1.1,50.5*,-0.7
SMILES,CHOP inh,WT yeast gro inh,L major viab,Arbovirus inh
COc1ccc(C(=O)/C=C/C(=O)N(CC(=O)NC2CCCCC2)Cc2ccccc2OC)c(O)c1,107.3*,1.6,49.0,-40.2
Cc1ccc(-c2nnc(N3CCCCC3)c3ccccc23)cc1S(=O)(=O)N(C)C,11.4,8.0,18.6,6.7
Cc1[nH]n2c(=O)c3c(nc2c1-c1ccc(Cl)cc1)CCC3,51.4,6.3,99.5*,-1.8
CC(CCc1ccccc1)NC(=O)COC(=O)c1ccc(S(C)(=O)=O)c([N+](=O)[O-])c1 (stereo not given),101.4*,-3.9,-0.2,-32.3
Cc1nc2nc(-c3ccc(Cl)cc3)[nH]n2c(=O)c1Cc1ccccc1,42.9,1.3,-7.8,-7.6
O=C(N/N=C/c1ccc2c(c1)OCO2)c1ccc(COc2cccc3cccnc23)cc1,-11.8,-1.9,39.6,-25.5
COc1ccc(-c2cc(C(F)(F)F)nc(NCc3cccs3)n2)cc1,17.6,15.7,0.2,-2.2

# Screening data: PubChem BioAssay, several laboratories
